In PubChem BioAssay one finds z-score and composite z-score data, which are given here for nine compounds.

The nature of assay [1]: E. coli DRC41 culture turbidity changes, primary screen, E. coli filamentation inducer project, strain DRC41, OD650, 48 h (AID 1152).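 Further: E. coli MC1000 strain DRC41 lacking acrAB efflux pump and sulA.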 The following applies: E. coli DRC41 (acrAB sulA), higher = more signal, called active from +8 up or from −8 down.
The nature of assay [2]: small-molecule binders of probe aLefty1, primary screen, biochemical, small-molecule microarray, 635/667 nm fluorescence (AID 1153).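 Further: score merges spot fluorescence with signal-to-noise ratio from the scanned slide images.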 The following applies: higher = more signal.
Assay [3] can be described thus: PSAC antagonists in infected red cells, primary screen, cell-based, P. falciparum Indochina, OD700, 1 h (AID 1154). Conditions: P. falciparum Indochina infected RBC osmotic lysis, higher = more signal, called active from +8 up or from −8 down.
Assay [4] can be described thus: PSAC antagonists in infected red cells, primary screen, cell-based, P. falciparum Indochina, OD700, 2 h (AID 1155).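 Further: lysis reports solute entry through the parasite surface anion channel PSAC; channel blockers reduce lysis of infected cells.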 The following applies: P. falciparum Indochina infected erythrocytes, osmotic lysis OD700; higher = more signal, called active from +8 up or from −8 down.
Assay [5] in a line: osmotic lysis modulators in infected erythrocytes, primary screen, PSAC antagonist project, cell-based, P. falciparum Indochina, OD700, 3 h (AID 1156). Conditions: higher = more signal, called active from +8 up or from −8 down.
A short description of assay [6]: PSAC antagonists in infected red cells, primary screen, cell-based, P. falciparum Indochina, OD700, 18 h (AID 1157). The following applies: P. falciparum Indochina infected erythrocytes, osmotic lysis OD700, 18 h; higher = more signal, called active from +8 up or from −8 down.
Assay [7] is described as follows: modulators of S6 phosphorylation in cells, primary screen, cell-based, A549, cytoblot, luminescence, serum-stimulated (AID 1158).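 Further: serum-stimulated A549 lung adenocarcinoma cells; signal is phosphorylated S6 detected by cytoblot immunostaining with HRP secondary.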 Conditions: A549 phospho-S6 cytoblot, 5 h, higher = more signal.
For assay [8], the target named is NADPH oxidase 2 (Homo sapiens) (UniProt P04839). Put plainly: NOX2-dependent H2O2 signal modulators, primary screen, NOX inhibitor project, cell-based, HEK293-NOX2, PMA-stimulated, Amplex Red fluorescence (AID 1159). Further: test concentration not given here. The following applies: 45 min, higher = more signal, called active from +8 up or from −8 down.
NADPH oxidase 2 (Homo sapiens), sequence (P04839 whole entry, looked up): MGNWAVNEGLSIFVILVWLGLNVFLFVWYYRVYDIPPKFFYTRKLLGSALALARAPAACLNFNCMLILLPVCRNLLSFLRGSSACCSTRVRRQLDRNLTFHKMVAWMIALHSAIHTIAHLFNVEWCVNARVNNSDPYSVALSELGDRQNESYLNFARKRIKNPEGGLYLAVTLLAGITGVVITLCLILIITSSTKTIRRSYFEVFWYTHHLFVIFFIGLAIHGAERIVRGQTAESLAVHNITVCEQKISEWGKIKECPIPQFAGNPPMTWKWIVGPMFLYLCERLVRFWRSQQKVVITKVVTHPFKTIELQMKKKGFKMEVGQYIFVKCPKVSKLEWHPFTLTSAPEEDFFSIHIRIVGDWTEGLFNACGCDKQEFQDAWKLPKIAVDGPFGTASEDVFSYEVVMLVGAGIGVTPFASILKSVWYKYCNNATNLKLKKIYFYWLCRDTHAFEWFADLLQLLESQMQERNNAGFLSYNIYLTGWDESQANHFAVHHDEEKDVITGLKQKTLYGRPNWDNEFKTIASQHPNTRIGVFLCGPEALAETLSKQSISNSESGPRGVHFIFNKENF
Assay [9] deals with NADPH oxidase 4 (Homo sapiens) (UniProt Q9NPH5). The assay can be described thus: NOX4-dependent H2O2 signal modulators, primary screen, NOX inhibitor project, cell-based, HEK293-NOX4, tetracycline-induced, Amplex Red fluorescence (AID 1160). The following applies: 45 min, higher = more signal, called active from +8 up or from −8 down.
NADPH oxidase 4 (Homo sapiens), sequence (Q9NPH5 whole entry, looked up): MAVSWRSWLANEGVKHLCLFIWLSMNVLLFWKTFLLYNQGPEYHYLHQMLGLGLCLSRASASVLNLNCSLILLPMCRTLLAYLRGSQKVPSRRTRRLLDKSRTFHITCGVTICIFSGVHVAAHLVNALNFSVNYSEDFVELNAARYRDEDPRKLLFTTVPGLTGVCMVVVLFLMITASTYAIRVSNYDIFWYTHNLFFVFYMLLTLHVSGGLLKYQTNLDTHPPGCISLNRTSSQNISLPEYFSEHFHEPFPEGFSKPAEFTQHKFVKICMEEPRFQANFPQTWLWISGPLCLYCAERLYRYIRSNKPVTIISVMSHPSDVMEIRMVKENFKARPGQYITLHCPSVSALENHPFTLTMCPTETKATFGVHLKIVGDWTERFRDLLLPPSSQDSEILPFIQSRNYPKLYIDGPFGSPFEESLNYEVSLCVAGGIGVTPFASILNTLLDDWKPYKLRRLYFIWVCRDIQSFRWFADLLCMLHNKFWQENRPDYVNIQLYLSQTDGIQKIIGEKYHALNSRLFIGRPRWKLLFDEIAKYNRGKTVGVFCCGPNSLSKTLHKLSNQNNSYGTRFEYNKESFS
The target in assay [10] is NADPH oxidase 5 (Homo sapiens) (UniProt Q96PH1). The assay can be described thus: NOX5-dependent H2O2 signal modulators, primary screen, NOX inhibitor project, cell-based, HEK293-NOX5, Amplex Red fluorescence (AID 1161). Conditions: HEK293-NOX5, ionomycin, 45 min, higher = more signal.
NADPH oxidase 5 (Homo sapiens), sequence (Q96PH1 whole entry, looked up): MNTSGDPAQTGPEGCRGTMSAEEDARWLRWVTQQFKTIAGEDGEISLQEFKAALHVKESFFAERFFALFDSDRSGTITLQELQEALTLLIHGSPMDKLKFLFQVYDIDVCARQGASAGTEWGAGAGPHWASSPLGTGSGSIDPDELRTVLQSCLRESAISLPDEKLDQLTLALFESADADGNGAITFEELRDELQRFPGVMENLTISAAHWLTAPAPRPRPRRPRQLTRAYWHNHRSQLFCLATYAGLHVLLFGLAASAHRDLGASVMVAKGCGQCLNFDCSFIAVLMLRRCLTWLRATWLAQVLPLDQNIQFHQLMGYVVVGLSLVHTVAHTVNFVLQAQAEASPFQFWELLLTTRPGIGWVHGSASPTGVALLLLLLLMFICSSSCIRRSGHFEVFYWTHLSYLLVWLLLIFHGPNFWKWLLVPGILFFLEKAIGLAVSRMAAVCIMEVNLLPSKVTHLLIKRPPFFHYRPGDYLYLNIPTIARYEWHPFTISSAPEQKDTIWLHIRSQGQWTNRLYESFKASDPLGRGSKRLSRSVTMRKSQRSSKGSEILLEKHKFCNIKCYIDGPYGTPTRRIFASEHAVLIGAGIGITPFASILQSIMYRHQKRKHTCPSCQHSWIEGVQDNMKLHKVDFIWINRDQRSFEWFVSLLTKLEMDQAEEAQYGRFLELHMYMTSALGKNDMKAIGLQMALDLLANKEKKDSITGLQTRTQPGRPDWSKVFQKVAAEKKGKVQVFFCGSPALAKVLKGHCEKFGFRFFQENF

Molecules are shown by their SMILES. “And” between values parts separate entries of the source, which are not always exact repeats. Equal entries are not always repeated. The source made the active and inactive calls.

Regarding `C=CCN(Cc1ccccc1)C(=O)C1N(c2ccc(CCO)cc2)C(=O)C2C(C(=O)O)C3C=CC21O3` (stereo not given), the z-score was 0.458 (inactive) and 1.31 (inactive) in assay [1]; 1.25 (inactive) and 1.16 (inactive) in assay [3]; 0.401 (inactive) and 0.572 (inactive) in [4]; 0.0406 (inactive) and -0.339 (inactive) in assay [5]; -0.157 (inactive) and 0.382 (inactive) in assay [6]; -0.0071 and 0.775 in assay [7]. Besides, the z-score in [8] is 0.819 (inactive) and 0.498 (inactive); in assay [9], -1.13 (inactive) and -0.149 (inactive); in [10], 0.865 and 0.168. Besides, the composite z-score in assay [2] is -0.289 and -0.27.

`COc1ccc(O[C@H]2C=C[C@@H](c3ccccc3)O[C@@H]2COC(=O)CCC(C)=NO[C@H](C)c2cn([C@H](CO)Cc3ccccc3)nn2)cc1`: the z-score is 0.756 (inactive) and 0.0906 (inactive) in assay [1]; 14.1 (active) and 13.6 (active) in assay [3]; 1.6 (inactive) and 2.16 (inactive) in [4]; 2.07 (inactive) and 1.09 (inactive) in assay [5]; 0.711 (inactive) and 0.907 (inactive) in assay [6]; -0.112 and -0.835 in [7]. The z-score in assay [8] was -2.32 (inactive) and -2.14 (inactive); in assay [9] it was 0.0167 (inactive) and -2.56 (inactive); in assay [10], -1.63 and -3.66. For the same compound, the composite z-score in assay [2] is 0.273 and -0.553.

Take `C=C[C@@H](OC)[C@H](O)c1ccc(O)c(F)c1`: the z-score in assay [1] was 0.0737 (inactive) and 1.88 (inactive); in assay [3] it was 0.268 (inactive) and -0.347 (inactive); in [4], -0.132 (inactive) and -0.266 (inactive); in [5] it was -0.387 (inactive) and -0.924 (inactive); in assay [6], 0.426 (inactive) and -1.02 (inactive); in assay [7] it was -0.422 and 1.68. The z-score was 0.203 (inactive) and -0.689 (inactive) in [8]; -1.69 (inactive) and -0.842 (inactive) in [9]; -1.64 and -1.95 in assay [10]. Further, the composite z-score in assay [2] is -0.284 and -0.196.

As for `C[C@@H]1CC[C@H]2C(=O)N3[C@@H](CC[C@@H](C)[C@@H]3c3ccc(-c4ccco4)cc3)C(=O)N2[C@H]1c1ccc(-c2ccco2)cc1`, the z-score was -0.581 (inactive) and 0.529 (inactive) in assay [1]; 0.91 (inactive) and 0.469 (inactive) in [3]; -0.0315 (inactive) and -0.262 (inactive) in assay [4]; 0.0919 (inactive) and 1.71 (inactive) in [5]; -0.364 (inactive) and -0.853 (inactive) in [6]; -0.146 and -0.115 in [7]. In addition, the z-score in assay [8] was 0.331 (inactive) and 0.931 (inactive); in [9] it was -1.03 (inactive) and 0.685 (inactive); in [10] it was -0.273 and -1.03. In addition, the composite z-score in assay [2] was 0.0927 and 0.38.

Consider `COC(=O)[C@H](C)NC(=O)CCC1CC(OC(=O)NCCc2ccc(F)cc2)CC2(CCCC(COC(=O)NCCCN3CCCC3=O)O2)O1` (stereo not given in full), for which the z-score in [1] is -0.184 (inactive); in assay [3], -0.798 (inactive); in [4], -0.744 (inactive); in assay [5], 1.05 (inactive); in assay [6], 0.298 (inactive); in [7], 0.244. For the same compound, the z-score in assay [8] was 1.32 (inactive); in assay [9] it was 0.113 (inactive); in [10], -0.0138. In addition, the composite z-score in assay [2] is -0.294.

Turning to `C=CCN(C(=O)C(c1cccs1)N(CCOCCO)C(=O)/C=C\C(=O)O)c1ccc(OC)cc1` (stereo not given), the z-score is 3.55 (inactive) and 2.87 (inactive) in assay [1]; 0.195 (inactive) and -0.888 (inactive) in [3]; -0.567 (inactive) and -0.967 (inactive) in [4]; 0.0684 (inactive) and -1.43 (inactive) in [5]; -0.922 (inactive) and -0.842 (inactive) in [6]; 2.24 and 0.28 in assay [7]. For the same compound, the z-score in [8] is 0.118 (inactive) and -0.448 (inactive); in [9], -0.578 (inactive) and -1.19 (inactive); in [10] it was -0.0456 and 0.0347. Besides, the composite z-score in assay [2] is -0.262 and -0.142.

Consider `C=C[C@@H](C)[C@@H](O)c1ccc(OCCO)cc1`, for which the z-score in assay [1] is 0.155 (inactive) and 1.8 (inactive); in assay [3] it was 1.23 (inactive) and 0.481 (inactive); in assay [4], 0.568 (inactive) and -0.311 (inactive); in [5], 0.321 (inactive) and -0.929 (inactive); in assay [6], 0.281 (inactive) and -0.873 (inactive); in assay [7] it was 0.0021 and 0.856. For the same compound, the z-score in [8] was -0.228 (inactive) and -0.985 (inactive); in [9], -0.115 (inactive) and -0.247 (inactive); in assay [10], -0.0389 and -0.521. The composite z-score in assay [2] was -0.237 and -0.102.

For the compound `C=CC[C@@H](O)c1ccc(O)c2ccccc12`, the z-score was 1.07 (inactive) and -0.266 (inactive) in assay [1]; 0.964 (inactive) and 0.883 (inactive) in assay [3]; 0.263 (inactive) and 0.49 (inactive) in assay [4]; -0.379 (inactive) and -0.519 (inactive) in [5]; 0.131 (inactive) and 0.548 (inactive) in [6]; -0.241 and 0.206 in assay [7]. Moreover, the z-score was -5.68 (inactive) and -5.98 (inactive) in [8]; -1.28 (inactive) and -1.66 (inactive) in assay [9]; 1.61 and 0.954 in assay [10]. For the same compound, the composite z-score in assay [2] is 0.113 and 0.176.

Consider `CO[C@@H]1COC(=O)CC=C[C@H](C)COC(=O)[C@H](C)NC(=O)CC=C[C@H]1C`, for which the z-score in [1] was -0.762 (inactive); in [3], -0.0875 (inactive); in assay [4], 0.193 (inactive); in assay [5], 0.599 (inactive); in assay [6] it was -0.138 (inactive); in assay [7], -0.677. Besides, the values for the z-score in [8], in [9] and in [10] were 2.01 (inactive), 0.486 (inactive) and -0.47, respectively. Further, the composite z-score in assay [2] is -0.344.
